Data published in PubChem BioAssay.
Active and inactive are the calls of the source.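 Rule for the calls, unless noted: active = compounds whose cell count with miR-34 switched on is under 0.7 times the count with it off; inactive = the rest.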

Tests used:
[1] = viability loss with induced miR-34 in A549 – imaging, A549 dox-inducible miR-34, nuclei and caspase counts, primary screen (AID 1347080); conditions: A549 miR-34 inducible, Hoechst nuclei count, 48 h
[2] = MELAS cybrid and Rieske KO viability enhancers – cell-based, MELAS cybrids, Rieske KO mouse fibroblasts, CellTiter-Glo, primary screen (AID 1508586;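 active = mean z-score across replicates of 1.96 or higher in either the MELAS or the Rieske mutant cell line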;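 note: z relative to plate mean and SD of compound and empty wells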); conditions: low glucose
[3] = stronger effect = lower value, cell number ratio, induced over uninduced
[4] = measured here: relative caspase fold change +Dox/-Dox
[5] = measured here: total cells with miR-34 induction, stronger effect = lower value
[6] = measured here: total cells without miR-34 induction
[7] = MELAS cybrid survival, CellTiter-Glo 48 h, stronger effect = higher value
[8] = Rieske KO mouse fibroblast survival, CellTiter-Glo 72 h
Note: test concentration not given here.

Row | SMILES | fold change [1, 3] | fold change [1, 4] | cell count [1, 5] | cell count [1, 6] | z-score [2, 7] | z-score [2, 8]
1 | COc1ccc(CC(NC(=O)C(C)NC(=O)CN2CCOCC2)C(=O)NC(Cc2ccccc2)C(=O)[C@]2(C)CO2)cc1 (some centres undefined) | 1.43 (inactive) | 1 | 990 | 690 | -0.544 (inactive) | -7.62
2 | COc1cc(F)c(C(C)C)cc1-c1ccc(C(F)(F)F)cc1CN1C(=O)OC(c2cc(C(F)(F)F)cc(C(F)(F)F)c2)C1C (centres undefined) | 0.899 (inactive) | 0.917 | 8290 | 9220 | -0.143 (inactive) | 0.372
3 | CC(C)OC(=O)OCOP(=O)(COC(C)Cn1cnc2c(N)ncnc21)OCOC(=O)OC(C)C (centres undefined) | 0.941 (inactive) | 0.831 | 7870 | 8370 | -0.399 (inactive) | 0.463
4 | CC1(C)O[C@H]2CC(=O)OC[C@]23[C@H]2CC[C@@]4(C)C(c5ccoc5)OC(=O)C5O[C@]54[C@@]2(C)C(=O)C[C@@H]13 (some centres undefined) | 0.854 (inactive) | 0.906 | 8580 | 10000 | -0.275 (inactive) | -0.503
5 | Cc1c(CN2CCN(C(=O)C(C)O)CC2)sc2c(N3CCOCC3)nc(-c3cnc(N)nc3)nc12 (centres undefined) | 1.11 (inactive) | 0.549 | 2480 | 2230 | 2.06 (active) | -2.39
6 | CNc1ncnc2c1ncn2C1OC(CO)C(O)C1O (centres undefined) | 0.908 (inactive) | 0.537 | 7310 | 8050 | -0.0172 (inactive) | -0.235
7 | O=[N+]([O-])c1cn2c(n1)OCC(OCc1ccc(OC(F)(F)F)cc1)C2 (centres undefined) | 0.949 (inactive) | 0.871 | 6600 | 6960 | -0.338 (inactive) | 0.787
8 | Cc1c(Cc2ccc3ccccc3n2)c2cc(F)ccc2n1CC(=O)O | 0.985 (inactive) | 0.424 | 6920 | 7030 | 0.326 (inactive) | -0.0715
9 | COc1c(C)c2c(c(O)c1CC=C(C)CCC(=O)O)C(=O)OC2 | 1.08 (inactive) | 0.86 | 3150 | 2920 | 0.238 (inactive) | 0.269
10 | CC(C)(C)c1ccc(-c2nc3ccccc3[nH]2)cc1 | 0.982 (inactive) | 0.555 | 8150 | 8300 | -0.625 (inactive) | -3.26
11 | C#C[C@]1(O)CC[C@H]2[C@@H]3CCC4=CC(=O)CC[C@@H]4[C@@H]3CC[C@@]21C | 0.857 (inactive) | 0.775 | 7940 | 9270 | -0.24 (inactive) | -0.172
12 | COc1cc(-c2ncn(C=CC(=O)OC(C)C)n2)cc(C(F)(F)F)c1 | 0.884 (inactive) | 0.634 | 2040 | 2310 | -0.00249 (inactive) | -7.09
13 | CCCCCCOC(=O)N=C(N)c1ccc(NCc2nc3cc(C(=O)N(CCC(=O)OCC)c4ccccn4)ccc3n2C)cc1 | 0.94 (inactive) | 0.85 | 8810 | 9380 | -0.278 (inactive) | 0.124
14 | O=C(Nc1ncc(SCCN2CCCC2)s1)[C@]1(c2ccc(S(=O)(=O)C3CC3)cc2)CC1C1CCCCC1 (some centres undefined) | 0.954 (inactive) | 1.22 | 5020 | 5260 | -0.306 (inactive) | -0.0398
15 | COc1c(C)c2c(c(O)c1CC=C(C)CCC(=O)OCCN1CCOCC1)C(=O)OC2 | 0.917 (inactive) | 1.06 | 1830 | 1990 | 0.827 (inactive) | -0.579
16 | CC(OC1OCCN(Cc2nn(P(=O)(O)O)c(=O)[nH]2)C1c1ccc(F)cc1)c1cc(C(F)(F)F)cc(C(F)(F)F)c1 (centres undefined) | 1.01 (inactive) | 0.443 | 5980 | 5920 | -0.192 (inactive) | -0.0927
17 | CN(C)C1C(=O)C(C(N)=O)=C(O)[C@@]2(O)C(=O)C3=C(O)c4c(O)ccc(Cl)c4C(O)[C@H]3C[C@@H]12 (some centres undefined) | 0.836 (inactive) | 1.66 | 6970 | 8340 | 3.28 (active) | 5.13
18 | CC(C)OC(=O)C(C)N[P@](=O)(OCC1OC(n2ccc(=O)[nH]c2=O)[C@](C)(F)C1O)Oc1ccccc1 (some centres undefined) | 0.909 (inactive) | 0.639 | 9560 | 10500 | -0.378 (inactive) | 0.864
19 | Cn1c(=O)c(F)c(Nc2ccc(I)cc2F)c2c(=O)n(CC(O)CO)cnc21 (centres undefined) | 1.04 (inactive) | 0.57 | 3130 | 3010 | -0.414 (inactive) | -1.17
20 | C[C@]12C=CC(=O)N[C@@H]1CC[C@@H]1[C@H]2CC[C@]2(C)C(C(=O)Nc3cc(C(F)(F)F)ccc3C(F)(F)F)CC[C@@H]12 (some centres undefined) | 0.962 (inactive) | 0.927 | 6640 | 6910 | -0.568 (inactive) | 0.0125
21 | CC(Cc1cc2c(c(C(N)=O)c1)N(CCCO)CC2)NCCOc1ccccc1OCC(F)(F)F (centres undefined) | 0.869 (inactive) | 0.814 | 6950 | 8000 | -0.42 (inactive) | -0.511
22 | CCNc1nc(Nc2cc(F)c(C(=O)N3CCOCC3)cc2OC)ncc1C(F)(F)F | 0.9 (inactive) | 0.418 | 8080 | 8970 | -0.325 (inactive) | -0.142

Row | SMILES | fold change [1, 3] | fold change [1, 4] | cell count [1, 5] | cell count [1, 6] | z-score [2, 7] | z-score [2, 8]
23 | C[C@]1(C(=O)Nc2ccc(F)nc2)CCCN1c1nc(Nc2cc(C3CC3)[nH]n2)c2cccn2n1 | 1.01 (inactive) | 0.776 | 2100 | 2080 | -0.348 (inactive) | -2.24
24 | CC(C)(C)c1cc(C(=O)C(C#N)=NNc2cccc(Cl)c2)no1 | 0.873 (inactive) | 0.45 | 4320 | 4950 | -0.557 (inactive) | -3.22
25 | CC(=CC(=O)OCCCCCCCCC(=O)O)CC1OC[C@H](CC2O[C@H]2C(C)C(C)O)C(O)C1O (some centres undefined) | 0.939 (inactive) | 0.638 | 8270 | 8800 | 0.679 | 5.51
26 | CNc1nc(-c2ccc3c(N)n[nH]c3c2)cc(N2CC(C(=O)NC3CCCCC3)CCC2C)n1 (centres undefined) | 0.8 (inactive) | 0.791 | 6100 | 7620 | 0.231 (inactive) | -0.229
27 | CC(C)CC(NC(=O)C(Cc1ccccc1)NC(=O)c1cnccn1)B(O)O (centres undefined) | 0.948 (inactive) | 0.953 | 1020 | 1080 | -0.496 (inactive) | -2.5
28 | O=C(Oc1cc(S(=O)(=O)c2ccccc2)ccc1[N+](=O)[O-])c1ccc(Cl)cc1 | 0.897 (inactive) | 0.914 | 8540 | 9520 | -0.507 (inactive) | -2.16
29 | O=C1CCC[C@@H]2[C@@H]3CCC[N+]4([O-])CCC[C@H](CN12)[C@@H]34 (some centres undefined) | 0.977 (inactive) | 0.789 | 9620 | 9840 | -0.359 (inactive) | 0.579
30 | C=CCc1cccc(C=NNC(=O)CN2CCN(Cc3ccccc3)CC2)c1O | 0.992 (inactive) | 0.755 | 3820 | 3850 | -0.146 (inactive) | -1.03
31 | CNCc1cc(-c2ccccc2F)n(S(=O)(=O)c2cccnc2)c1 | 0.924 (inactive) | 0.437 | 8460 | 9150 | -0.328 (inactive) | 0.241
32 | COC1C[C@H]2CCC(C)[C@@](O)(O2)C(=O)C(=O)N2CCCC[C@H]2C(=O)OC(C(C)CC2CCC(OP(C)(C)=O)C(OC)C2)CC(=O)C(C)C=C(C)C(O)C(OC)C(=O)C(C)CC(C)C=CC=CC=C1C (some centres undefined) | 1.07 (inactive) | 0.835 | 4570 | 4270 | 0.709 (inactive) | 1.92
33 | O=C(CS(=O)Cc1ccco1)NCC=CCOc1cc(CN2CCCCC2)ccn1 (centres undefined) | 0.878 (inactive) | 0.735 | 8120 | 9240 | -0.242 (inactive) | -0.613
34 | CC1C=CC=CC=CC=CC=CC=CC=CC(OC2OC(C)C(O)C(N)C2O)CC2O[C@@](O)(CC(O)CC(O)C(O)CCC(O)CC(O)CC(=O)OC(C)C(C)C1O)CC(O)C2C(=O)O (some centres undefined) | 0.819 (inactive) | 1.3 | 6680 | 8160 | -0.196 (inactive) | 0.383
35 | CC(=O)OC1C[C@@H]2CC[C@@H]3[C@@H](CC[C@]4(C)C(OC(C)=O)C([N+]5(C)CCCCC5)C[C@@H]34)[C@@]2(C)CC1[N+]1(C)CCCCC1 (some centres undefined) | 0.982 (inactive) | 0.749 | 10400 | 10600 | -0.344 (inactive) | 0.747
36 | CNC(=O)c1cccc(-c2ccc3c(N4CCOCC4C)nc(N4CCOCC4C)nc3n2)c1 (centres undefined) | 1 (inactive) | 0.416 | 3420 | 3410 | 3.83 (active) | -2.15
37 | CCCN1CC(CSC)C[C@@H]2c3cccc4[nH]cc(c34)C[C@H]21 (some centres undefined) | 0.938 (inactive) | 0.485 | 7000 | 7460 | -0.0829 (inactive) | -0.225
38 | Cc1cc(Nc2ccc(NC(=O)c3ccc(Nc4ccnc5ccccc45)cc3)cc2)nc(N)n1 | 0.978 (inactive) | 0.411 | 6080 | 6210 | -0.384 (inactive) | -1.35
39 | COc1cc(C(C)=O)ccc1O | 0.901 (inactive) | 0.815 | 7660 | 8500 | -0.427 (inactive) | -0.0762
40 | CC(NCc1ccc(OCc2cccc(F)c2)cc1)C(N)=O (centres undefined) | 0.935 (inactive) | 1.08 | 7820 | 8360 | -0.428 (inactive) | 0.667
41 | Cc1cncc(CN2CCC(=C3c4ccc(Cl)cc4CCc4cccnc43)CC2)c1 | 1.04 (inactive) | 0.52 | 6230 | 6000 | -0.369 (inactive) | -0.161
42 | CCCC(NC(=O)C1[C@H]2CCC[C@H]2CN1C(=O)C(NC(=O)C(NC(=O)c1cnccn1)C1CCCCC1)C(C)(C)C)C(=O)C(=O)NC1CC1 (some centres undefined) | 0.872 (inactive) | 1.37 | 5460 | 6260 | -0.469 (inactive) | 0.214
43 | CCNC(=O)C1OC(n2cnc3c(N)nc(NCCc4ccc(CCC(=O)O)cc4)nc32)C(O)C1O (centres undefined) | 1.01 (inactive) | 0.733 | 7450 | 7360 | 0.177 (inactive) | -0.329
44 | COc1ccc(-c2cc(=O)c3c(O)cc(OC4OC(COC5OC(C)C(O)C(O)C5O)C(O)C(O)C4O)cc3o2)cc1O (centres undefined) | 0.912 (inactive) | 0.985 | 7570 | 8300 | -0.28 (inactive) | 0.179
